According to the antibiotic and cytotoxicity screens of Wong et al. (2023):
The campaign covered roughly 39,000 compounds. About 1,500 (3.8%) were called active. Only a selection was taken, and actives are over-represented in it overall.

System: HSkMC (human skeletal muscle cells)
Assay: cytotoxicity call (relative viability < 0.9)
Details: 10 µM

SMILES | cytotoxicity call
CN(C)CC(=O)N[C@@H]1CC[C@@H](CC(=O)NCCN2CCCCC2)O[C@H]1CO | inactive
C[C@@H]1CN([C@@H](C)CO)C(=O)c2cc(NC(=O)Nc3ccc(F)cc3)ccc2O[C@@H]1CN(C)Cc1ccc(C(F)(F)F)cc1 | active
O=C(C[C@@H]1CC[C@@H]2NC[C@H](O)COC[C@H]2O1)NCCN1CCCCC1 | inactive
COc1ccc(C#Cc2ccc([C@@H]3[C@H](CO)N4CCCCN(S(=O)(=O)c5cn(C)cn5)C[C@@H]34)cc2)cc1 | inactive
C[C@@H]1CN([C@H](C)CO)C(=O)c2cc(NC(=O)Nc3cccc4ccccc34)ccc2O[C@H]1CN(C)C(=O)NC1CCCCC1 | active
O=C(NCc1csnn1)c1csnn1 | inactive
C[C@@H]1CN([C@H](C)CO)C(=O)c2cc(NS(=O)(=O)c3ccc(Cl)cc3)ccc2O[C@@H](C)CCCCO[C@H]1CN(C)Cc1ccc(C(F)(F)F)cc1 | active
CN(C)C(=O)c1cccc(-c2cccc(-c3nc(C(=O)NC4CCCCC4)cc4c3[C@@H](CCO)N([S@@](=O)C(C)(C)C)C4)c2)c1 | active
Cc1ccc(S(=O)(=O)Nc2ccc3c(c2)C(=O)N([C@H](C)CO)C[C@H](C)[C@@H](CN(C)C(=O)CCC(F)(F)F)OCCCC[C@H](C)O3)cc1 | inactive
CC[C@H](C)n1ncn(-c2ccc(N3CCN(c4ccc(OC[C@H]5CO[C@](Cn6cncn6)(c6ccc(Cl)cc6Cl)O5)cc4)CC3)cc2)c1=O | active
COc1ccc(NC(=O)Nc2ccc3c(c2)C(=O)N([C@H](C)CO)C[C@@H](C)[C@H](CN(C)Cc2ccc(C(F)(F)F)cc2)OCCCC[C@@H](C)O3)cc1 | inactive
C[C@H]1CN([C@@H](C)CO)C(=O)c2cccc(NC(=O)Nc3ccc(F)cc3)c2O[C@@H]1CN(C)Cc1ccc(-c2ccccc2)cc1 | inactive
C[C@H](CO)N1C[C@H](C)[C@@H](CN(C)Cc2ccc(Cl)c(Cl)c2)OCCCC[C@H](C)Oc2ccc(NS(=O)(=O)c3ccccc3)cc2C1=O | inactive
C[C@@H]1CN([C@@H](C)CO)C(=O)c2cc(NS(=O)(=O)c3ccccc3)ccc2O[C@H]1CN(C)Cc1ccc(Oc2ccccc2)cc1 | inactive
Cc1noc(C)c1NC(=O)N(C)C[C@@H]1OCCCC[C@@H](C)Oc2ccc(NS(=O)(=O)c3ccc(Cl)cc3)cc2C(=O)N([C@H](C)CO)C[C@@H]1C | inactive
CCn1nnc2c(=S)nc[nH]c21 | inactive
COc1ccc2c3c([nH]c2c1)[C@H](CO)N(C[C@]13CCN(CC1)C(=O)c1ccncc1)C(=O)c1ccncc1 | inactive
C[C@@H]1CN([C@H](C)CO)C(=O)c2ccccc2-c2ccccc2CO[C@@H]1CN(C)C(=O)Nc1cccc(C(F)(F)F)c1 | inactive
CN(C)CC#Cc1ccc([C@@H]2[C@H](CO)N3CCCCN(C(=O)CN(C)C)C[C@@H]23)cc1 | inactive

SMILES | cytotoxicity call
COc1ccc2nc3cc(Cl)ccc3c(Nc3cc(CN4CCCC4)c(O)c(CN4CCCC4)c3)c2n1.O=P(O)(O)O.O=P(O)(O)O.O=P(O)(O)O.O=P(O)(O)O | inactive
C[C@H]1CN([C@@H](C)CO)C(=O)c2cc(NC(=O)Cc3cn(C)c4ccccc34)ccc2O[C@@H]1CN(C)C(=O)Nc1cccc2ccccc12 | inactive
Cc1[nH]c(=O)[nH]c(=O)c1S(=O)(=O)N1CCC[C@H](C(=O)NCCc2c[nH]c3ccc(F)cc23)C1 | inactive
C[C@@H]1CN([C@H](C)CO)C(=O)c2cc(NS(=O)(=O)c3ccccc3)ccc2O[C@@H](C)CCCCO[C@@H]1CN(C)Cc1ccc2c(c1)OCO2 | inactive
C[C@H](CO)N1C[C@H](C)[C@@H](CN(C)Cc2ccc(C(F)(F)F)cc2)OCCCC[C@H](C)Oc2ccc(NS(=O)(=O)c3ccc(F)cc3)cc2C1=O | inactive
C[C@@H]1CN([C@H](C)CO)C(=O)c2cc(NC(=O)Cc3ccccc3)ccc2O[C@@H](C)CCCCO[C@@H]1CN(C)S(=O)(=O)c1cccs1 | inactive
Cc1noc(C)c1S(=O)(=O)N(C)C[C@H]1OCCCC[C@@H](C)Oc2ccc(NC(=O)Nc3ccccc3)cc2C(=O)N([C@H](C)CO)C[C@@H]1C | inactive
O=C(C[C@H]1CC[C@@H]2[C@H](COC[C@H](O)CN2S(=O)(=O)c2ccccc2)O1)NCc1ccc(-c2ccccc2)cc1 | inactive
C[C@@H]1CN([C@@H](C)CO)C(=O)c2cc(NC(=O)Nc3ccc(C(F)(F)F)cc3)ccc2O[C@@H](C)CCCCO[C@H]1CN(C)C(=O)Cc1ccccc1 | active
CCS(=O)(=O)N1C[C@]2(CN(C2)C(=O)Nc2c(noc2C)C)c2c(n(c3cc(ccc23)OC)C)[C@H]1CO | inactive
C[C@H](CO)N1C[C@H](C)[C@@H](CN(C)C(=O)Nc2cccc3ccccc23)Oc2c(NC(=O)C3CCCCC3)cccc2C1=O | inactive
C[C@H](CO)N1C[C@H](C)[C@@H](CN(C)Cc2ccc(Cl)c(Cl)c2)OCCCC[C@H](C)Oc2ccc(NS(=O)(=O)c3ccc(Cl)cc3)cc2C1=O | inactive
C[C@@H]1CCCCO[C@@H](CN(C)C(=O)NC2CCCCC2)[C@H](C)CN([C@@H](C)CO)C(=O)c2cc(NC(=O)Nc3ccccc3)ccc2O1 | inactive
C[C@H](CO)N1C[C@H](C)[C@H](CN(C)S(=O)(=O)c2cn(C)cn2)Oc2cc(C#Cc3cccc(F)c3)ccc2S1(=O)=O | inactive
CC(C)[C@@H](N)c1ncnn1C | inactive
C[C@@H]1CCCCO[C@H](CN(C)C(=O)c2ccncc2)[C@H](C)CN([C@H](C)CO)C(=O)c2cc(NS(=O)(=O)c3ccc(Cl)cc3)ccc2O1 | inactive
C[C@@H](O[C@H]1OCCN(Cc2n[nH]nc2CN(C)C)[C@H]1c1ccc(F)cc1)c1cc(C(F)(F)F)cc(C(F)(F)F)c1 | inactive
COc1ccc(CN(C)C[C@H]2OCCCC[C@H](C)Oc3ccc(NC(=O)Nc4ccc(C(F)(F)F)cc4)cc3C(=O)N([C@@H](C)CO)C[C@@H]2C)cc1 | active
